# Laboratory results as given in PubChem BioAssay (EPA / NIEHS).
# Activity calls are given as the source filed them. The calls were made as follows: active = hit-call score of the fitted dose curve at least 0.9, where 1 is the maximum; inactive = score below 0.9.
# Columns and labels:
# [1] = ATG_CRE_CIS: Attagene CIS-FACTORIAL HepG2 Assay for human cAMP Responsive Element (CRE) binding protein 3 (AID 2282926); conditions: HepG2 CRE cis-reporter, Attagene multiplexed mRNA; actives raise or lower the signal
# Summary of the method: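 Readout: fluorescently labelled reporter transcripts resolved by capillary electrophoresis after RT-PCR, taken 24 h post-dosing in transfected HepG2. Endogenous transcription factor activity drives each cis-element reporter; gain or loss of signal fitted relative to DMSO control.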
# [2] = target: CCAAT/enhancer-binding protein beta (Homo sapiens) (UniProt P17676); experiment: ATG_C_EBP_CIS: Attagene CIS-FACTORIAL HepG2 Assay for human CCAAT/Enhancer Binding Protein (C/EBP) beta (AID 2282927); conditions: HepG2 Attagene cis-factorial transcription factor reporter; actives raise or lower the signal
# Summary of the method: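 Endogenous C/EBPb-driven reporter transcripts measured in transfected human HepG2 cells at 24 h via RT-PCR and capillary electrophoresis of labelled fragments. Activity fitted in both directions relative to DMSO baseline.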
# [3] = ATG_CMV_CIS: Attagene CIS-FACTORIAL HepG2 Assay for human CMV (Internal Marker) (AID 2282928); conditions: HepG2 CMV promoter reporter, transcription factor profiling; actives raise or lower the signal;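 also: endpoint acts as a background internal control marker rather than a target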
# Summary of the method: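 Reporter transcripts from transfected HepG2 cells are isolated after 24 h of chemical dosing, reverse-transcribed and amplified. Fragments labeled with 6-FAM are cut with HpaI and quantified by capillary electrophoresis; DMSO defines baseline.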
# [4] = ATG_DR4_LXR_CIS: Attagene CIS-FACTORIAL HepG2 Assay for human Liver X Receptor (LXR), DR4 submotif (AID 2282929); conditions: HepG2 Attagene DR4 cis-reporter, mRNA transcription; actives raise or lower the signal
# Summary of the method: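 Measures endogenous transcription factor activity via a DR4-driven reporter transcript in human HepG2 cells. Compounds incubated 24 h; mRNA quantified by RT-PCR and capillary electrophoresis, analysed as gain or loss of signal versus DMSO.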
# [5] = target: Aryl hydrocarbon receptor (Homo sapiens) (UniProt P35869); experiment: ATG_Ahr_CIS: Attagene CIS-FACTORIAL HepG2 Assay for human Aryl Hydrocarbon Receptor (Ahr) (AID 2282930); conditions: HepG2 AhR cis-factorial reporter transcription; actives raise or lower the signal
# Summary of the method: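 Reporter mRNA levels, quantified by RT-PCR and fluorescent capillary electrophoresis, reflect endogenous AhR transcriptional activity in HepG2 cells carrying transfected cis-promoter reporter constructs. Readout at 24 h post-dose; gain or loss fitted against DMSO baseline.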
# [6] = ATG_AP_1_CIS: Attagene CIS-FACTORIAL HepG2 Assay for human Activator Protein 1 (AP-1) (AID 2282931); conditions: HepG2 Attagene cis-factorial AP-1 reporter mRNA; actives raise or lower the signal
# Summary of the method: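 Bidirectional concentration-response fitting against DMSO controls. Underlying signal: reporter mRNA from cis-promoter constructs in transiently transfected HepG2, measured after 24 h by RT-PCR and capillary electrophoresis.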
# [7] = ATG_AP_2_CIS: Attagene CIS-FACTORIAL HepG2 Assay for human Activator Protein 2 (AP-2) (AID 2282932); conditions: HepG2 AP-2 cis-reporter, Attagene transcription factor profiling; actives raise or lower the signal
# Summary of the method: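 Transiently transfected HepG2 cells are exposed to chemical for 24 h. Reporter transcripts are then measured as fluorescence following RT-PCR and capillary separation, and gain- or loss-of-signal is fitted relative to DMSO.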
# [8] = ATG_BRE_CIS: Attagene CIS-FACTORIAL HepG2 Assay for human Bone Morphogenetic Protein (BMP) Response Element (BRE) (AID 2282933); conditions: HepG2 BMP response element reporter, Attagene transcription factor profiling; actives raise or lower the signal
# Summary of the method: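 Gain- or loss-of-signal was derived by bidirectional fitting against DMSO controls. The signal came from reporter mRNA, measured by RT-PCR and capillary electrophoresis, in HepG2 cells transiently carrying multiple reporter units and dosed for 24 h.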
# [9] = target: Retinoic acid receptor alpha (Homo sapiens) (UniProt P10276); experiment: ATG_DR5_RAR_CIS: Attagene CIS-FACTORIAL HepG2 Assay for human Retinoic Acid Receptor Alpha (RARE), DR5 submotif (AID 2282934); conditions: HepG2 Attagene cis-factorial RARE DR5 reporter, mRNA; actives raise or lower the signal;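 as to AC50: reporter responds to endogenous RAR alpha beta and gamma in HepG2 not RARA alone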
# Summary of the method: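 Reporter transcripts from a DR5-regulated unit, measured via RT-PCR plus capillary electrophoresis, reflect endogenous RAR activity in transiently transfected human HepG2 liver cells. Exposure lasted 24 h; gain or loss of signal scored against DMSO.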
# CCAAT/enhancer-binding protein beta (Homo sapiens), sequence (P17676 whole entry, looked up, the tested form may be a part): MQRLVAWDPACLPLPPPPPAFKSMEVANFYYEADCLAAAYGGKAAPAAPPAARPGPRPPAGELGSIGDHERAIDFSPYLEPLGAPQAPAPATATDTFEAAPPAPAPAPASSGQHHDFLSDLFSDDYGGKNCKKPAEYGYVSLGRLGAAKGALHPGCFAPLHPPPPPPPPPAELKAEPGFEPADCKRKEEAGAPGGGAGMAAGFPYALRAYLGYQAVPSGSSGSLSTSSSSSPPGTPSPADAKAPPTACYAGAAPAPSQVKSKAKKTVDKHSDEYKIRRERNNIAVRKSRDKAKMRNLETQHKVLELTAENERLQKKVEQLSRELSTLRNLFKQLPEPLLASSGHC
# Retinoic acid receptor alpha (Homo sapiens), sequence (P10276 whole entry, looked up): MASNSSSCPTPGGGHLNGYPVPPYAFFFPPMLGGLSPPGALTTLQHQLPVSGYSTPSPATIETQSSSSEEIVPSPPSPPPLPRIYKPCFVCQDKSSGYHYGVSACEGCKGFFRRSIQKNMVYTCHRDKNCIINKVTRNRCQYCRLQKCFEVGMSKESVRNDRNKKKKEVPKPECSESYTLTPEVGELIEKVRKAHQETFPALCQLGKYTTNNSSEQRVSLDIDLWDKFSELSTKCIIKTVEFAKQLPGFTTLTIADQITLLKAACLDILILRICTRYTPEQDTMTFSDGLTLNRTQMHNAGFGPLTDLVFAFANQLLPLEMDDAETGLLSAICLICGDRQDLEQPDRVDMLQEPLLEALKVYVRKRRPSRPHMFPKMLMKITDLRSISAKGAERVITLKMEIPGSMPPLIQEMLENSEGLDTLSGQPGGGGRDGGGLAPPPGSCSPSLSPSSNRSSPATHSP
# Aryl hydrocarbon receptor (Homo sapiens), sequence (P35869 whole entry, looked up): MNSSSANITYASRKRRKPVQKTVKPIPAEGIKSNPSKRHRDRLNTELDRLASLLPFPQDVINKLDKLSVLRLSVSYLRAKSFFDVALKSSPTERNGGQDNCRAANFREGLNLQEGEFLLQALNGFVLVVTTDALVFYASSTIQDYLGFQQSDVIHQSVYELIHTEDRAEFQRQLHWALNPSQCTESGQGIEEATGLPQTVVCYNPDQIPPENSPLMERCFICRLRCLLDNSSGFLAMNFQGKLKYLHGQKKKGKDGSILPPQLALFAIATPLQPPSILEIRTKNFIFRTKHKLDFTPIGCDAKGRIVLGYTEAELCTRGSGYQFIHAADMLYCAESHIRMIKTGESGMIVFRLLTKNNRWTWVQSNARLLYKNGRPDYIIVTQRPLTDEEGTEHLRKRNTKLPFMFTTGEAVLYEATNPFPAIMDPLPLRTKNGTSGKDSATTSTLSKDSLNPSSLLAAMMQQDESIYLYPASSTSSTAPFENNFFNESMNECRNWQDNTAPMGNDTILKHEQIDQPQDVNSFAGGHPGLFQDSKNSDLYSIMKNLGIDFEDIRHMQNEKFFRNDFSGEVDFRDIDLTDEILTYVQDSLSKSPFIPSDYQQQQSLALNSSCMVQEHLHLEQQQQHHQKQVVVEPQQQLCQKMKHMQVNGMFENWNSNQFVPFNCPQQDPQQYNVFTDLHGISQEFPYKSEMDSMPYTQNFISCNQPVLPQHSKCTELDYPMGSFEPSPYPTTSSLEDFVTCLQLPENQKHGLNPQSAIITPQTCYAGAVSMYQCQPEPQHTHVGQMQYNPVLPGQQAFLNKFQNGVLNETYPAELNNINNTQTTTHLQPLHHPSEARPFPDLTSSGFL
SMILES,outcome [1],outcome [2],outcome [3],outcome [4],outcome [5],outcome [6],outcome [7],outcome [8],outcome [9],AC50 [2],AC50 [4],AC50 [6],AC50 [9],AC50 [5],AC50 [8]
CCC(C)C1CCCCC1=O (stereo unspecified),inactive,inactive,inactive,inactive,inactive,inactive,inactive,inactive,inactive,–,–,–,–,–,–
CCCCCCCCCCCCS,inactive,–,inactive,–,inactive,–,inactive,inactive,–,24.2 µM (active),33.4 µM (active),48.8 µM (active),9.11 µM (active),–,–
CCOC(=O)C=Cc1ccccc1,inactive,inactive,inactive,inactive,inactive,inactive,inactive,inactive,inactive,–,–,–,–,–,–
O=S(=O)(O)CCCN1CCOCC1,inactive,inactive,inactive,inactive,inactive,inactive,inactive,–,inactive,–,–,–,–,–,–
O=[N+]([O-])c1cc(N(CCO)CCO)ccc1NCCO,inactive,inactive,inactive,inactive,inactive,inactive,inactive,–,inactive,–,–,–,–,–,–
CCCCCCC(O)CCOC(C)=O (stereo unspecified),inactive,inactive,inactive,inactive,inactive,–,inactive,inactive,–,–,–,–,–,–,–
CC1(C)CC(=O)CC(C)(C)N1,inactive,inactive,inactive,inactive,inactive,–,inactive,inactive,–,–,–,–,–,–,–
CCOC(=O)CC1(C)OCC(C)O1 (stereo unspecified),inactive,inactive,inactive,inactive,inactive,inactive,inactive,inactive,inactive,–,–,–,–,–,–
CC(C)(O)C(=O)c1ccc(OCCO)cc1,inactive,inactive,inactive,inactive,inactive,–,inactive,inactive,–,–,–,–,–,–,–
CCCCCCCCCCCCCCCCCC(=O)OCCCCCCCCCCCCCC(C)C,inactive,inactive,inactive,inactive,inactive,–,inactive,inactive,–,–,–,–,–,–,–
CN(C)C(=O)Nc1ccccc1,inactive,inactive,inactive,inactive,inactive,inactive,inactive,inactive,inactive,–,–,–,–,–,–
C=C/C(C)=C/C/C=C(\C)CCC=C(C)C,inactive,inactive,inactive,inactive,inactive,–,inactive,inactive,–,–,–,–,–,–,–
CCCCC(CC)COCCO (stereo unspecified),inactive,inactive,inactive,inactive,–,–,inactive,inactive,–,–,–,–,–,19.8 µM (active),–
NNC(=O)OCc1ccccc1,inactive,inactive,inactive,inactive,inactive,–,inactive,inactive,inactive,–,–,–,–,–,–
NCCN1CCNCC1,inactive,inactive,inactive,inactive,inactive,inactive,inactive,inactive,inactive,–,–,–,–,–,–
NC(N)=NC(N)=NCCc1ccccc1,inactive,inactive,inactive,inactive,inactive,inactive,inactive,–,inactive,–,–,–,–,–,36.4 µM (active)
OCCN1CCOCC1,inactive,inactive,inactive,inactive,inactive,inactive,inactive,inactive,inactive,–,–,–,–,–,–
CCCCCCCCCCCCCC(=O)OCC,inactive,inactive,inactive,inactive,–,inactive,inactive,inactive,inactive,–,–,–,–,–,–
CCCCOC(=O)C(C)OC(=O)CCC (stereo unspecified),inactive,inactive,inactive,inactive,inactive,–,inactive,inactive,inactive,–,–,–,–,–,–
CCC(=O)OC(C)(C)C1CC=C(C)CC1 (stereo unspecified),inactive,inactive,inactive,inactive,–,–,inactive,–,inactive,–,–,–,–,–,–
CCCCOCCOC(=O)c1ccccc1C(=O)OCCOCCCC,inactive,inactive,inactive,–,–,inactive,inactive,inactive,inactive,–,55.8 µM (active),–,–,–,–
CC(C)(O)CCc1ccccc1,inactive,inactive,inactive,inactive,–,inactive,inactive,–,inactive,–,–,–,–,–,–
CCO[Si](CCC#N)(OCC)OCC,inactive,inactive,inactive,inactive,–,inactive,inactive,inactive,–,–,–,–,–,–,–
CCCc1ccc(O)cc1,inactive,inactive,inactive,–,–,inactive,inactive,inactive,inactive,–,70.5 µM (active),–,–,–,–
CCC(C)(CCCC(C)C)OC(C)=O (stereo unspecified),inactive,inactive,inactive,–,–,inactive,inactive,–,–,–,–,–,–,71.4 µM (active),–
OC[C@H]1O[C@@H](O[C@H]2[C@H](O)[C@@H](O)[C@H](O)O[C@@H]2CO)[C@H](O)[C@@H](O)[C@H]1O,inactive,inactive,inactive,inactive,–,–,inactive,inactive,inactive,–,–,–,–,–,–
Cc1cc(N)n(-c2ccccc2)n1,inactive,inactive,inactive,inactive,–,inactive,inactive,–,inactive,–,–,–,–,–,–
CCC(=O)OCC=Cc1ccccc1,inactive,inactive,inactive,inactive,–,inactive,inactive,–,–,–,–,–,–,–,–
